PubChem BioAssay (NCATS)
Values joined by “and” are separate entries in the source; they are usually repeats but may differ in a detail not shown here. Equal values may be shown once. Inconclusive results are not listed. A call without a number means that no potency is given here. Active and inactive are the calls of the source. Calls come from the whole dose curve; as a rule, active = well fitted curve in the direction sought with a large enough effect; inconclusive = small, poorly fitted or top-dose-only effect, or another doubt; inactive = no such curve, though single readings can be large; an effect the other way counts as inactive or inconclusive.

Test: qHTS of pediatric cancer cell lines to identify multiple opportunities for drug repurposing: Primary screen for MG 63 (6-TG R) cells (AID 1347105); note: nearly all actives have a fitted effect of over 50% in size; note: potency is the fitted concentration of half-maximal effect
Settings: MG 63 (6-TG R) viability, CellTiter-Glo, 48 h; series mostly up to 46 µM; activity change, negative = cytotoxic: at the top concentration
Outline: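 Cells plated at 500-1,000/well in growth medium, compounds added after 5 h. MIPE tested at 11 points (from 0.78 nM), NPC at 8 points (from 0.59 nM). CellTiter-Glo luminescence after 48 h; concentration-response curves from primary screen.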

Row | SMILES | activity change, negative = cytotoxic | Potency
1 | Nc1nc(=S)c2[nH]cnc2[nH]1 | 3.01% (inactive) | 
2 | COC(=O)Nc1nc2ccc(C(=O)c3ccccc3)cc2[nH]1 |  | 84.1 nM (active) and 935 nM (active)
3 | O=C(O)c1cn(C2CC2)c2cc(N3CCNCC3)c(F)cc2c1=O |  | inactive
4 | Nc1nc(N)nc(-c2cc(Cl)ccc2Cl)n1 |  | inactive
5 | Nc1nc(N)c2nc(CNc3ccc(C(=O)NC(CCC(=O)O)C(=O)O)cc3)cnc2n1 (stereo not drawn) | -8.57% (inactive) | 
6 | Cc1ccc(S(=O)(=O)N[C@@H](Cc2ccccc2)C(=O)CCl)cc1 |  | 29.6 µM (active)
7 | N=C(N)c1ccc(OCCCCCOc2ccc(C(=N)N)cc2)cc1 | -12.3% (inactive) | 
8 | CN(Cc1cc(Br)cc(Br)c1N)C1CCCCC1 |  | inactive
9 | CCN1CCCC1CNC(=O)c1cc(S(N)(=O)=O)ccc1OC (stereo not drawn) | 0.711% (inactive) | 
10 | Cc1noc(NS(=O)(=O)c2ccc(N)cc2)c1C |  | inactive
11 | COc1nc(N)nc2c1ncn2[C@@H]1O[C@H](CO)[C@@H](O)[C@@H]1O |  | inactive
12 | Cn1nnc2c(C(N)=O)ncn2c1=O |  | inactive
13 | COC(=O)Nc1nc2ccc(Sc3ccccc3)cc2[nH]1 |  | 668 nM (active) and 1.18 µM (active)
14 | CCc1c2c(nc3ccc(OC(=O)N4CCC(N5CCCCC5)CC4)cc13)-c1cc3c(c(=O)n1C2)COC(=O)[C@]3(O)CC |  | 21.1 µM (active) and 1.48 µM (active)
15 | Oc1c(Cl)cc(Cl)c2cccnc12 |  | 6.68 µM (active) and 11.8 µM (active)
16 | CC1CC2C3CCC4=CC(=O)C=C[C@]4(C)[C@@]3(F)[C@@H](O)C[C@]2(C)[C@@]1(O)C(=O)CO (stereo partly drawn) | -0.56% (inactive) | 
17 | CNNCc1ccc(C(=O)NC(C)C)cc1 |  | inactive
18 | COc1cc(NCc2ccc3nc(N)nc(N)c3c2C)cc(OC)c1OC | -33.7% (inactive) | 
19 | COc1cc2nc(N3CCCN(C)CC3)nc(NC3CCN(Cc4ccccc4)CC3)c2cc1OC |  | 9.35 µM (active)
20 | O=C(NCC1CN(c2ccc(N3CCOCC3=O)cc2)C(=O)O1)c1ccc(Cl)s1 (stereo not drawn) |  | inactive

Test: qHTS of pediatric cancer cell lines to identify multiple opportunities for drug repurposing: Primary screen for control Hh wild type fibroblast cells (AID 1347106);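 note: a drop in luminescence marks cytotoxicity and a rise apparent proliferation; nearly all actives have a fitted effect of over 55% in size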
Settings: Hh wild-type fibroblast viability, CellTiter-Glo luminescence, 48 h; series mostly up to 46 µM; activity change, negative = cytotoxic: at the top concentration
Outline: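 Cells (500-1,000/well) in growth media were settled 5 h at 37 degrees C, then given compounds for 48 h. Viability was read as CellTiter-Glo luminescence. Primary runs used MIPE at 11 points (0.78 nM-46 µM) and NPC at 8 points (0.59 nM-46 µM); follow-ups used 11 points.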

Row | SMILES | activity change, negative = cytotoxic | Potency
21 | Nc1nc(=S)c2[nH]cnc2[nH]1 | -27.9% (inactive) | 
22 | O=C(O)c1cn(C2CC2)c2cc(N3CCNCC3)c(F)cc2c1=O |  | inactive
23 | Cc1nnc(NS(=O)(=O)c2ccc(N)cc2)s1 |  | inactive
24 | O=c1oc2c(O)c(O)cc3c(=O)oc4c(O)c(O)cc1c4c23 |  | inactive
25 | OC(Cn1cncn1)(Cn1cncn1)c1ccc(F)cc1F |  | inactive
26 | Nc1nc(N)nc(-c2cc(Cl)ccc2Cl)n1 |  | inactive
27 | O=C(O)C1CCCN(CCC=C(c2ccccc2)c2ccccc2)C1 (stereo not drawn) | 2.69% (inactive) | 
28 | Cc1ccc(S(=O)(=O)N[C@@H](Cc2ccccc2)C(=O)CCl)cc1 | -14.7% (inactive) | 
29 | N=C(N)c1ccc(OCCCCCOc2ccc(C(=N)N)cc2)cc1 |  | inactive
30 | CN(Cc1cc(Br)cc(Br)c1N)C1CCCCC1 |  | inactive
31 | CCOCC(O)COc1ccc(NC(=O)CC[S+](C)C)cc1 (stereo not drawn) |  | inactive
32 | CC(=O)[C@H]1CC[C@H]2[C@@H]3CCC4=CC(=O)CC[C@]4(C)[C@H]3CC[C@]12C | -3.09% (inactive) | 
33 | CCOC(=O)[C@H](CCc1ccccc1)N[C@H]1CCc2ccccc2N(CC(=O)O)C1=O |  | inactive
34 | CCN1CCCC1CNC(=O)c1cc(S(N)(=O)=O)ccc1OC (stereo not drawn) | 2.92% (inactive) | 
35 | COc1ccc2c(c1)c(CC(=O)OCC(=O)O)c(C)n2C(=O)c1ccc(Cl)cc1 |  | inactive
36 | Cc1cc(NS(=O)(=O)c2ccc(N)cc2)no1 | 2.43% (inactive) | 
37 | O[C@@H](CNC[C@H](O)[C@H]1CCc2cc(F)ccc2O1)[C@@H]1CCc2cc(F)ccc2O1 |  | inactive
38 | Cc1noc(NS(=O)(=O)c2ccc(N)cc2)c1C |  | inactive
39 | COc1nc(N)nc2c1ncn2[C@@H]1O[C@H](CO)[C@@H](O)[C@@H]1O |  | inactive
40 | CCC(C)(C)c1ccc(CC(C)CN2C[C@@H](C)O[C@@H](C)C2)cc1 (stereo partly drawn) |  | inactive
41 | Cn1nnc2c(C(N)=O)ncn2c1=O |  | inactive
42 | O=C(O)c1cc(=O)[nH]c(=O)[nH]1 | 11.8% (inactive) | 
43 | COC(=O)Nc1nc2ccc(Sc3ccccc3)cc2[nH]1 |  | inactive
44 | CNC1CCCN(c2c(F)cc3c(=O)c(C(=O)O)cn(C4CC4)c3c2OC)C1 (stereo not drawn) |  | inactive
45 | CCc1c2c(nc3ccc(OC(=O)N4CCC(N5CCCCC5)CC4)cc13)-c1cc3c(c(=O)n1C2)COC(=O)[C@]3(O)CC |  | inactive
46 | Oc1c(Cl)cc(Cl)c2cccnc12 |  | inactive
47 | CN(C)CCc1c[nH]c2ccc(CS(=O)(=O)N3CCCC3)cc12 |  | inactive
48 | CC1CC2C3CCC4=CC(=O)C=C[C@]4(C)[C@@]3(F)[C@@H](O)C[C@]2(C)[C@@]1(O)C(=O)CO (stereo partly drawn) | -5.2% (inactive) | 
